Hit rate of the full screen: of about 290,000 compounds, about 27,000 (9.3%) were called active. The sample as a whole holds a higher share of actives than the screen did. Unmarked numbers belong to inactive results. No stated cut-off is given here; in the data, active means inhibition mostly above about 28% (no sharp cut-off); inactive means mostly below about 43%.
assay: A qHTS for Small Molecule Inhibitors of Shiga Toxin; conditions: Vero cells, Shiga toxin protein synthesis inhibition reporter; at 38.7 µM, hits give high values; further: 0% is about no effect

Compound	inhibition
Cc1[nH]c2ccc(C(=O)N3CCN(C)CC3)cc2c1C	45.9% (active)
CC(C)C[C@H](NC(=O)C1CC(=O)N(c2ccc3c(c2)OCCO3)C1)C(=O)NC1CCCC1 (some centres undefined)	-4.71%
CC1Cc2ccccc2N1C(=O)CSc1nc2ccccc2o1 (centres undefined)	94.1% (active)
O=C(NCCN1CCOCC1)c1ccc2c(c1)ncn2C1CCCC1	-8.3%
CC1(C)C2CC=C(/C=N/NC(=O)c3ccc(Cl)cc3)C1C2 (centres undefined)	30.5%
Cc1cc(O)ccc1-c1cnc2ccccc2n1	99.9% (active)
CCCc1ccc(OCC(O)CN2CCN(C(=O)OCC)CC2)cc1 (centres undefined)	-4.04%
COc1ccc2cc(C(=O)C3CCCN(C(=O)c4sc(C)nc4C)C3)ccc2c1 (centres undefined)	15.6%
COc1ccc(OC)c(S(=O)(=O)N2CCCC(C(=O)NCCc3ccccc3)C2)c1 (centres undefined)	9.04%
O=C(CCC(=O)N/N=C/c1ccc(Br)o1)N/N=C/c1ccc(Br)o1	5.62%
Nc1c(-c2cccc(Cl)c2)cnn1-c1cccc([N+](=O)[O-])c1	48.6% (active)
CC(C)n1c(=O)[nH]c2cc(C(=O)Nc3ccccc3)ccc21	-20.3%
CCn1ccnc1CN(C)C(=O)c1ccc2nc(Cc3ccc(OC)cc3)oc2c1	-2.76%
CC1CCN(C(=O)C2CCN(S(=O)(=O)N3CCC4(CC3)OCCO4)CC2)CC1	-15.9%
COc1ccc(-c2nc3cc([N+](=O)[O-])ccc3o2)cc1OC	27.9%
Fc1ccc2nc(Nc3nc4c(s3)CCCC4)sc2c1	72.1% (active)
Nc1ccc(-c2nnc(-c3ccccc3)o2)cc1	71.6% (active)
COc1ccc(NC(=O)CSCc2ccc([N+](=O)[O-])cc2)cc1OC	-3.27%
Nc1ncc(-c2cc3ccccc3oc2=O)s1	85% (active)
O=C(NCCCN1CCOCC1)C1CCCN(S(=O)(=O)N2CCCCC2)C1 (centres undefined)	-9.17%
COc1ccc(CNC(=O)C(NS(=O)(=O)c2cccc3nsnc23)C(C)C)cc1 (centres undefined)	-7.36%
COc1cccc(NC(=O)CSc2nnc(Cc3ccc(OC)c(OC)c3)o2)c1	-3.46%
Cc1cccc(N2C(=O)c3ccc(C(=O)Nc4cccc(C(=O)O)c4)cc3C2=O)c1	19%
CC(=O)c1ccc(OCC(O)CN2CCN(S(=O)(=O)c3cccc(Br)c3)CC2)cc1 (centres undefined)	-10%

Compound	inhibition
CCc1nc(SCC(=O)Nc2ccccc2OC)n[nH]1	-3.11%
CCC1CCCCN1C(=O)CSc1nc2c(c(=O)n1C)SC(C)C2 (centres undefined)	-5.97%
Cc1cc(SCc2c(F)cccc2Cl)nc(=O)[nH]1	5.47%
O=C(NCCc1ccccc1)c1ccc(OCCOc2ccccc2)cc1	-1.89%
COc1ccc(/C=C/c2noc(-c3ccccc3OC(C)=O)n2)cc1	50.5% (active)
O=C(OCC(=O)N1CCN(C(=O)c2ccco2)CC1)c1cccc(O)c1	18.4%
Cc1cc(C)c(S(=O)(=O)c2ccc(F)cc2C)c(=O)[nH]1	3.7%
COc1ccc(OC)c(C(=O)NC(CC(N)=O)c2ccc(N3CCC(N4CCCCC4)CC3)c([N+](=O)[O-])c2)c1 (centres undefined)	-6.13%
COc1cc(C(=O)NCc2nnc(SCC(=O)c3ccc(Cl)cc3)o2)cc(OC)c1OC	-10.7%
CCOc1ccc(CN2CCC(n3nccc3NC(=O)C3CC3)CC2)cc1CO	-3.78%
NC(=O)c1oc2ccccc2c1NC(=O)CS(=O)(=O)c1ccccc1	12.2%
O=C(COc1ccc(Cl)cc1)Nc1ccc2oc(=O)ccc2c1	6.26%
O=C(NCCc1ccccc1)Oc1ccc(Cl)cc1	62.7% (active)
CCOc1ccccc1NC(=O)CCS(=O)(=O)c1cccc2nsnc12	-10.2%
Cc1ccccc1NC(=S)NC(=O)Cc1ccc(Cl)cc1	-4.05%
COC(=O)c1c(C)[nH]c(C(=O)NCCc2ccc(S(N)(=O)=O)cc2)c1C	2.99%
S=C(NCc1ccc(Cl)cc1)NC1CCCCC1	-6.42%
O=C(Nc1cccc([N+](=O)[O-])c1)N1CCc2ccccc2C1	88.6% (active)
CCCOC(=O)Cc1c(O)c2ccccc2[nH]c1=O	2.32%
CC(=O)Oc1ccc(C)cc1N1C(=O)c2ccc(C(=O)O)cc2C1=O	21.4%
O=C(Nc1ccc2c(c1)OCCO2)c1ccc(Cl)c(S(=O)(=O)N2CCCCC2)c1	147% (active)
C=CCn1c(SCC(N)=O)nnc1-c1cc2c(s1)CCC(CC)C2 (centres undefined)	76.9% (active)
O=C(/C=C/Sc1ncn[nH]1)c1ccc(Cl)cc1	32.3% (active)
CCOc1ccc(C)cc1S(=O)(=O)NC1CCCCCC1	-4.32%

Compound	inhibition
CC(C)c1cc(C(=O)O)n[nH]1	15.7%
COc1cc(NC(=O)CCS(=O)(=O)c2ccc3c(c2)oc(=O)n3C)cc(OC)c1	15.8%
CC(=O)N1CCCc2cc(S(=O)(=O)N3CCCC(C(=O)N4CCN(c5cccc(Cl)c5)CC4)C3)ccc21 (centres undefined)	-12.3%
Cc1ccc(S(=O)(=O)N2CCC(Oc3ccc(-n4cnnn4)cc3)CC2)cc1	1.93%
O=C(CN1C(=O)/C(=C/c2ccccc2F)Sc2ccccc21)NCc1cccnc1	13.6%
CCc1ccc(C(=O)COC(=O)c2ccco2)cc1	56.1% (active)
Cc1ccc(OCc2n[nH]c(=S)n2-c2ccc(C)cc2)cc1	-9.95%
COc1ccccc1NC(=O)CCC(=O)OC(C)C(=O)c1ccccc1 (centres undefined)	-0.996%
CCCCC(=O)N/N=C(\C)CC(=O)Nc1cc(Cl)ccc1OC	2.31%
Cc1occc1C(=O)Nc1nnc(-c2ccncc2)s1	28.4%
COC(=O)C1=C(O)/C(=C/c2ccc(OCC(=O)Nc3ccccc3)cc2)N=C1C	-18.9%
O=C(N/N=C/c1ccc([N+](=O)[O-])o1)c1cn(-c2ccccc2)nc1-c1ccc(F)cc1	8.71%
CCCCc1ccc(NC(=S)NCCCN2CCOCC2)cc1	-8.23%
Cc1cc(=O)[nH]c(SCC(=O)N2c3ccccc3CC2C)n1 (centres undefined)	-7.96%
CCC1OC(c2ccc([N+](=O)[O-])cc2)=Nc2ccccc21 (centres undefined)	6.08%
O=C(CCCOc1ccc(Cl)cc1Cl)NNC(=O)C1CCC1	27.9%
CC(=O)OCC(NC(=O)C(Cc1ccccc1)NC(=O)OC(C)(C)C)C1OC(n2ccc(=O)[nH]c2=O)C(OC(C)=O)C1OC(C)=O (centres undefined)	7.84%
CCOC(=O)c1[nH]c2ccc(OC)cc2c1NC(=O)CCN1CCN(Cc2ccccc2)CC1	-3.91%
c1ccc(CN2CCC(N=C3NN=C(c4ccc5c(c4)OCCO5)CS3)CC2)cc1	116% (active)
O=C(CSc1nc2ccc([N+](=O)[O-])cc2[nH]1)c1ccc(Cl)cc1	-3.36%
N#Cc1cccc(NC(=O)CCC2CCCC2)c1	33.8% (active)
COc1ccc(CNc2c(CO)cnc3c2cnn3C)cc1	-11.4%
CC1CCN(c2ccc(C(=O)Nc3nnc(C4CC4)s3)cc2[N+](=O)[O-])CC1	1.09%
O=C(Nc1ccn(Cc2ccccc2)n1)c1n[nH]c([N+](=O)[O-])c1Cl	16.1%

Compound	inhibition
COc1ccccc1N1CCN(C(=O)c2cc(=O)c3cc(C)cc(C)c3o2)CC1	3.39%
CCn1c(SCc2ccccc2)nc2cc(OC)c(OC)cc2c1=O	-6.05%
COc1ccccc1-c1nnc(NC(=O)c2cccc(N3C(=O)CCC3=O)c2)o1	-10.7%
COc1ccc(S(=O)(=O)N2CCN(C(=S)NCC3CCCO3)CC2)cc1OC (centres undefined)	-11.6%
Cc1nc(/N=C(\N)NC(=O)NC2CCCCC2)nc2ccccc12	30.3% (active)
COc1ccccc1-c1sc2ccccc2c1-c1ccc(C(C)=O)cc1	24.8% (active)
Cc1ccc(NN=C2C(=O)OC(C)(C)OC2=O)c(C)c1	93.9% (active)
CCc1cccc(CC)c1NC(=S)NCc1ccc2[nH]c(C)cc2c1	-9.97%
O=C(NCCc1nnc2ccc(SCC(=O)N3CCOCC3)nn12)c1ccccc1	-1.17%
CCc1cccc(C)c1N1C(=O)CN(Cc2ccccc2)C1=S	-3.04%
COc1ccc(Cl)cc1NC(=O)c1cccc(N2C(=O)C3CC=CCC3C2=O)c1 (centres undefined)	-4.45%
NS(=O)(=O)c1cccnc1Nc1cccc(Cl)c1	15.1%
C/C(=N\NC(=O)CC(C)C)c1c(C(F)(F)F)[nH]n(-c2nc3ccccc3s2)c1=O	65.9% (active)
COc1ccc(NC(=O)CCC(=O)Nc2cc(OC)c(NC(=O)c3ccco3)cc2OC)c(OC)c1	2.68%
O=C(NCc1ccccc1Cl)C1CCCO1 (centres undefined)	19.8%
CC(C)c1ccc(C(=O)OC2CCOC2=O)cc1 (centres undefined)	-21.8%
Cc1cccn2c(=O)c3cc(C(=O)NCC4CCCO4)c(=N)n(Cc4ccc(F)cc4)c3nc12 (centres undefined)	-2.34%
CC(NC(=O)Nc1cccc([N+](=O)[O-])c1)c1ccc2c(c1)OCO2 (centres undefined)	6.02%
CCOc1cc(C(=S)N2CCOCC2)ccc1O	-8.19%
CCOC(=O)c1c(NC(=S)NC(=O)/C=C/c2cccs2)sc(C)c1C	-10.9%
COC(=O)Nc1ccc(S(=O)(=O)Nc2cc(OC)nc(OC)n2)cc1	-3.18%
CCOc1ncccc1C(=O)OCc1cn2cc(Cl)ccc2n1	18.7%
